# Results reported in PubChem BioAssay AID1469 (National Center for Advancing Translational Sciences (NCATS), 2008).
# About 180 (0.064%) of roughly 280,000 compounds were called active. The sample holds actives, similar compounds and a random draw of the others, so the mix is not that of the screen. The call rests on the fitted dose curve; in most records, active means well fitted inhibition curve with a large enough effect; inconclusive means small, poorly fitted or top-dose-only effect, or effect the other way; inactive means flat fitted curve, though single readings scatter.
# Biological target: Thyroid hormone receptor beta (Homo sapiens) (UniProt P10828)
# Assay: qHTS for Inhibitors of the Interaction of Thyroid Hormone Receptor and Steroid Receptor Coregulator 2;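 further: plate controls were bound peptide for no effect and peptide without receptor for full effect; nearly all actives have a fitted effect of over 50% in size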
# Conditions: TRbeta-SRC2 peptide binding, fluorescence polarization, receptor liganded with 1 µM T3; series mostly up to 106 µM; activity change, negative = inhibition: at the top concentration
# Procedure, shortened: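 Fluorescence polarization of 20 nM Texas Red SRC2 peptide with 0.6 uM human TRb ligand-binding domain, in Tris buffer with 1uM T3 and 5% DMSO. Incubated 5 hr ambient; normalized to unbound and bound controls.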
# Thyroid hormone receptor beta (Homo sapiens), sequence (P10828 whole entry, looked up): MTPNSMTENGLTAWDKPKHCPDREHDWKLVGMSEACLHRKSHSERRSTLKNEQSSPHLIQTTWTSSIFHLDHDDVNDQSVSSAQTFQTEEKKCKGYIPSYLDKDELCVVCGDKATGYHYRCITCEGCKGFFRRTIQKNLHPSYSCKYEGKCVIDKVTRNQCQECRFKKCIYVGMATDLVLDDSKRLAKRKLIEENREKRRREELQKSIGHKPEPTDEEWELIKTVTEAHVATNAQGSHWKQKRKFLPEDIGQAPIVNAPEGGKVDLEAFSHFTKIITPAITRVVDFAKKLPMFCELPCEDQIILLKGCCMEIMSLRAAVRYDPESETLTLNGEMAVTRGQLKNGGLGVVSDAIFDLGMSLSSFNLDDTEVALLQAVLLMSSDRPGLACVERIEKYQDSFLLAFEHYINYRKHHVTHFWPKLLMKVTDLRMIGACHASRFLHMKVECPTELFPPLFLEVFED
row,Structure (SMILES),"activity change, negative = inhibition"
1,Cc1cccc(OCCSc2nc3ccccc3n2CC(=O)N2CCCCC2)c1C,-1.35% (inactive)
2,COC(=O)c1ccc(NC(=O)CSc2n[nH]c(-c3ccccc3)n2)cc1,1.11% (inactive)
3,O=C(CSc1nc2nccnc2c(=O)n1CCc1c[nH]c2ccccc12)Nc1ccccc1F,-1.34% (inactive)
4,CC(C)c1ccc(C2CC(=O)N3CN(C4CCCCC4)CSC3=C2C#N)cc1 (centres undefined),-3.24% (inactive)
5,Oc1ccc(-c2nc3ccc(Cl)cn3c2Nc2ccc3c(c2)OCO3)cc1,-5.33% (inactive)
6,CCN(CCCNC(=O)c1ccc(Sc2ccc(C)cc2)c(NC(C)=O)c1)c1cccc(C)c1,-0.569% (inactive)
7,Cc1ccc(NC(=O)CN2C(=O)C(c3ccc(F)cc3)=NC23CCCCCC3)c(C)c1,-0.31% (inactive)
8,Cc1ccc(NC2=C(c3ccc(C(F)(F)F)cc3)C(=O)c3ccccc32)cc1F,10.8% (inactive)
9,CCN1CCN(c2ncc3c(n2)CC(c2ccccc2O)CC3=O)CC1 (centres undefined),4.08% (inactive)
10,O=c1cc(CSc2ncn[nH]2)[nH]c2ccc(F)cc12,-0.923% (inactive)
11,Cc1ccc(C)c(Nc2nnc(-c3ccc(C)c(S(=O)(=O)N4CCCCC4)c3)c3ccccc23)c1,-0.116% (inactive)
12,Cc1cc2c(cc3c(SCc4cccc(Cl)c4)nnc(C)n32)o1,7.69% (inactive)
13,CCN(CC)CCNc1ncnc2c1cnn2-c1cc(Cl)ccc1C,8.58% (inactive)
14,COc1ccc(-c2onc(C)c2C)cc1S(=O)(=O)NCC1CCN(Cc2cccc(F)c2)CC1,2.95% (inactive)
15,O=C(Nc1nc2c(s1)CCCC2)c1ccccc1F,-5.58% (inactive)
16,CC(C)c1ccc(OCC(=O)N(Cc2ccc(N(C)C)cc2)C2CCS(=O)(=O)C2)cc1 (centres undefined),1.18% (inactive)
17,Cn1nc(-c2ccccc2)c(-c2ccccc2)c(C(=O)Nc2ccc(S(N)(=O)=O)cc2)c1=O,-7.69% (inactive)
18,COc1ccc(-c2cc(C(=O)NCc3cc(OC)c(OC)c(OC)c3)[nH]n2)cc1,1.65% (inactive)
19,CCn1c(C)c(C)c2cc(C(=O)NCCc3cc(OC)ccc3OC)ccc21,-5.66% (inactive)
20,O=C(CSc1nccn1-c1ccc(F)cc1)Nc1cccc2ccccc12,-1.67% (inactive)
21,CCN(CC)c1ccc(NC(=O)CN2C(=O)c3cccnc3Oc3ccc(Cl)cc32)c(C)c1,0.578% (inactive)
22,OCCC(F)(F)C(F)(F)C(F)(F)C(F)(F)C(F)(F)C(F)(F)C(F)(F)C(F)(F)F,1.78% [at 201 µM] (inactive)

row,Structure (SMILES),"activity change, negative = inhibition"
1,Cc1ccc(NC(=O)c2nc(S(=O)(=O)Cc3cccc(C)c3)ncc2Cl)cc1,-0.903% (inactive)
2,CCOC(=O)c1cnc2c(C)cc(C)cc2c1Nc1ccc(N2CCOCC2)cc1,4.22% (inactive)
3,CCOc1cccc2c1N[C@@H](c1ccc(C(=O)O)cc1)[C@H]1CC=C[C@@H]21,14.7% (inactive)
4,Cc1cccc(NC(=O)CN(c2ccc(C(C)C)cc2)S(=O)(=O)c2c(C)nn(C)c2C)c1C,1.49% (inactive)
5,CN(CC(=O)Nc1ccccc1F)S(=O)(=O)c1ccc2c(c1)c(=O)n(C)c(=O)n2C,2.82% (inactive)
6,COc1ccc(-c2cc(NCc3ccc(F)cc3)n3cnnc3n2)cc1,2.27% (inactive)
7,CCCC/C=C/CCCCO,2.76% [at 201 µM] (inactive)
8,CC(C)c1ccc(S(=O)(=O)Nc2ccc(O)c(Sc3nc4ccccc4s3)c2)cc1,5.12% (inactive)
9,COc1ccc(CCNC(=O)c2nn(C)c3c2CSc2ccccc2-3)cc1OC,-1.01% (inactive)
10,COc1cccc(CNC(=O)CCC(=O)N2CC3CCCN3c3ccccc32)c1 (centres undefined),3.45% (inactive)
11,Cc1nnc(NC(=O)CSc2nc3c([nH]c4ccccc43)c(=O)n2-c2cccc(Cl)c2)s1,6.72% (inactive)
12,COc1ccc(NS(=O)(=O)c2cc3c4c(c2)CC(=O)N4CCC3)cc1Cl,5.52% (inactive)
13,CC1Cc2cc(S(=O)(=O)CCC(=O)NCc3ccc(Cl)cc3)ccc2N1C(=O)C1CC1 (centres undefined),0.303% (inactive)
14,COc1ccc(Cl)cc1NC(=O)c1sc2nc3c(cc2c1N)CN(C)CC3,0.478% (inactive)
15,Clc1ccc(CSc2nncn3c2cc2occc23)cc1,3.3% (inactive)
16,CC(=O)OC1=C(C(C)=O)N(Cc2ccccc2)S(=O)(=O)c2ccccc21,-0.701% (inactive)
17,CCOC(=O)c1oc2ccc(S(=O)(=O)n3nc(-c4ccccc4OC)cc3N)cc2c1C,-12.1% (inactive)
18,O=C(NCCCN1CCN(c2cccc(Cl)c2)CC1)c1nnc(Cc2ccc(F)cc2Cl)o1,5.2% (inactive)
19,CCOc1ccc(N(Cc2ccccc2)C(=O)c2nc(S(C)(=O)=O)ncc2Cl)cc1,-7.22% (inactive)
20,Clc1nc(Cl)c(Cl)c(Cl)c1Cl,2.91% [at 201 µM] (inactive)
21,O=C1CSC2(C(=O)N(Cc3ccccc3)c3ccccc32)N1c1cccc(F)c1 (centres undefined),3.71% (inactive)
22,CSc1ccc(CCNC(=O)c2cc(C)nc3c2c(C)nn3-c2cccc(F)c2)cc1,6.29% (inactive)
